Out of some 5,500 compounds screened, about 2,000 (36%) were called active. About 18% were inconclusive and are not listed. Cut-off read from the data, not from the text of the source: active = normalized growth mostly below about 0.91 (no sharp cut-off); inconclusive = no clear call, values can overlap the other calls; inactive = mostly above about 0.92. This is one part of the list.
Experiment: chemical genetic growth profiling, strain panel (AID 1159580);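 note: tested at 20 µM; growth read once vehicle control cultures reached saturation at 30 °C; 1 = growth at the plate median or of vehicle wells; lower values mean less growth of the strain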
Conditions: growth OD

Measured: normalized growth

CCNc1nc(Cl)nc(NC(C)C)n1
inactive: S. cerevisiae deletion strains, locus YJR075W, strain HOC1, hits give low values 1.02 | S. cerevisiae deletion strains, locus YKL009W, strain mrt4, hits give low values 1.03 | S. cerevisiae deletion strains, locus YKL068W, hits give low values 1.02 | S. cerevisiae deletion strains, locus YKL085W, strain MDH1 (second series), hits give low values 1.02 | S. cerevisiae deletion strains, locus YKL085W, strain MDH1, hits give low values 1.02 | S. cerevisiae deletion strains, locus YKL160W, strain elf1, hits give low values 1 | S. cerevisiae deletion strains, locus YKL190W, strain CNB1, hits give low values 1.03 | S. cerevisiae deletion strains, locus YKR001C, strain vps1, hits give low values 1.03 | S. cerevisiae deletion strains, locus YKR026C, strain gcn3, hits give low values 0.991 | S. cerevisiae deletion strains, locus YKR091W, strain srl3, hits give low values 1.01 | S. cerevisiae deletion strains, locus YLL001W, strain dnm1, hits give low values 0.998 | S. cerevisiae deletion strains, locus YLL026W, hits give low values 1 | S. cerevisiae deletion strains, locus YLL041C, strain sdh2, hits give low values 1 | S. cerevisiae deletion strains, locus YLR027C, strain aat2, hits give low values 0.996 | S. cerevisiae deletion strains, locus YLR039C, strain RIC1, hits give low values 1.02 | S. cerevisiae deletion strains, locus YLR058C, strain SHM2, hits give low values 1.02 | S. cerevisiae deletion strains, locus YLR102C, strain apc9, hits give low values 1.02 | S. cerevisiae deletion strains, locus YLR113W, strain HOG1, hits give low values 0.993 | S. cerevisiae deletion strains, locus YLR221C, strain rsa3, hits give low values 1.01 | S. cerevisiae deletion strains, locus YLR258W, strain gsy2, hits give low values 1.01 | S. cerevisiae deletion strains, locus YLR262C, strain YPT6 (second series), hits give low values 1.01 | S. cerevisiae deletion strains, locus YLR262C, strain YPT6, hits give low values 1.04 | S. cerevisiae deletion strains, locus YLR268W, strain sec22, hits give low values 1.01 | S. cerevisiae deletion strains, locus YLR320W, strain mms22, hits give low values 1.01 | S. cerevisiae deletion strains, locus YLR330W, strain CHS5, hits give low values 1.02 | S. cerevisiae deletion strains, locus YLR342W, strain FKS1 (second series), hits give low values 1.01 | S. cerevisiae deletion strains, locus YLR342W, strain FKS1, hits give low values 1 | S. cerevisiae deletion strains, locus YLR357W, strain rsc2, hits give low values 0.991 | S. cerevisiae deletion strains, locus YLR370C, strain arc18, hits give low values 0.984 | S. cerevisiae deletion strains, locus YLR371W, strain rom2, hits give low values 1.02 | S. cerevisiae deletion strains, locus YLR384C, strain iki3, hits give low values 1.01 | S. cerevisiae deletion strains, locus YLR418C, strain cdc73, hits give low values 1.04 | S. cerevisiae deletion strains, locus YML016C, strain PPZ1, hits give low values 1.01 | S. cerevisiae deletion strains, locus YML032C, strain rad52, hits give low values 1.03 | S. cerevisiae deletion strains, locus YML120C, strain ndi1, hits give low values 1.02 | S. cerevisiae deletion strains, locus YML124C, strain tub3, hits give low values 1.02 | S. cerevisiae deletion strains, locus YMR058W, strain fet3, hits give low values 1.01 | S. cerevisiae deletion strains, locus YMR078C, strain ctf18, hits give low values 1.01 | S. cerevisiae deletion strains, locus YMR125W, strain sto1, hits give low values 0.977 | S. cerevisiae deletion strains, locus YMR129W, hits give low values 1 | S. cerevisiae deletion strains, locus YMR205C, strain PFK2, hits give low values 1.01 | S. cerevisiae deletion strains, locus YMR223W, strain ubp8, hits give low values 1.02 | S. cerevisiae deletion strains, locus YMR231W, strain pep5, hits give low values 0.996 | S. cerevisiae deletion strains, locus YMR263W, strain SAP30, hits give low values 1.03 | S. cerevisiae deletion strains, locus YMR307W, strain GAS1, hits give low values 1.09 | S. cerevisiae deletion strains, locus YNL067W, strain RPL9B, hits give low values 1.02 | S. cerevisiae deletion strains, locus YNL071W, strain lat1, hits give low values 1.01 | S. cerevisiae deletion strains, locus YNL128W, strain TEP1, hits give low values 1.02 | S. cerevisiae deletion strains, locus YNL153C, strain GIM3, hits give low values 1.01 | S. cerevisiae deletion strains, locus YNL183C, strain NPR1, hits give low values 0.97 | S. cerevisiae deletion strains, locus YNL209W, strain ssb2, hits give low values 1.01 | S. cerevisiae deletion strains, locus YNL233W, strain BNI4, hits give low values 0.98 | S. cerevisiae deletion strains, locus YNL248C, strain rpa49, hits give low values 0.994 | S. cerevisiae deletion strains, locus YNL250W, strain rad50, hits give low values 1.01 | S. cerevisiae deletion strains, locus YNL271C, strain bni1, hits give low values 1.02 | S. cerevisiae deletion strains, locus YNL298W, strain CLA4, hits give low values 1.02 | S. cerevisiae deletion strains, locus YNL307C, strain MCK1, hits give low values 1.02 | S. cerevisiae deletion strains, locus YNL322C, strain KRE1 (second series), hits give low values 1 | S. cerevisiae deletion strains, locus YNL322C, strain KRE1, hits give low values 1.02 | S. cerevisiae deletion strains, locus YNR049C, strain mso1, hits give low values 1 | S. cerevisiae deletion strains, locus YNR052C, strain pop2, hits give low values 1.04 | S. cerevisiae deletion strains, locus YOL006C, strain TOP1, hits give low values 1.04 | S. cerevisiae deletion strains, locus YOL012C, strain htz1 1.05 | S. cerevisiae deletion strains, locus YOL147C, strain pex11, hits give low values 1.01 | S. cerevisiae deletion strains, locus YOR001W, strain rrp6, hits give low values 0.998 | S. cerevisiae deletion strains, locus YOR061W, strain CKA2, hits give low values 1.02 | S. cerevisiae deletion strains, locus YOR069W, strain VPS5, hits give low values 1.01 | S. cerevisiae deletion strains, locus YOR070C, strain gyp1, hits give low values 1.01 | S. cerevisiae deletion strains, locus YOR080W, strain dia2, hits give low values 0.995 | S. cerevisiae deletion strains, locus YOR083W, strain WHI5, hits give low values 1 | S. cerevisiae deletion strains, locus YOR106W, strain vam3, hits give low values 1.04 | S. cerevisiae deletion strains, locus YOR136W, strain idh2, hits give low values 1.02 | S. cerevisiae deletion strains, locus YOR144C, strain elg1, hits give low values 1.02 | S. cerevisiae deletion strains, locus YOR184W, strain ser1, hits give low values 1.03 | S. cerevisiae deletion strains, locus YOR231W, strain MKK1, hits give low values 0.997 | S. cerevisiae deletion strains, locus YOR265W, strain rbl2, hits give low values 1 | S. cerevisiae deletion strains, locus YOR270C, strain vph1, hits give low values 0.975 | S. cerevisiae deletion strains, locus YOR290C, strain snf2, hits give low values 1.01 | S. cerevisiae deletion strains, locus YOR316C, strain cot1, hits give low values 1.03 | S. cerevisiae deletion strains, locus YPL051W, strain arl3, hits give low values 0.98 | S. cerevisiae deletion strains, locus YPL055C, strain LGE1, hits give low values 1.03 | S. cerevisiae deletion strains, locus YPL078C, strain atp4, hits give low values 0.977 | S. cerevisiae deletion strains, locus YPL106C, strain sse1, hits give low values 1.03 | S. cerevisiae deletion strains, locus YPL240C, strain hsp82, hits give low values 1.01 | S. cerevisiae deletion strains, locus YPL241C, strain CIN2, hits give low values 1.03 | S. cerevisiae deletion strains, locus YPL256C, strain CLN2, hits give low values 0.996 | S. cerevisiae deletion strains, locus YPR119W, strain clb2, hits give low values 1.01 | S. cerevisiae deletion strains, locus YPR141C, strain kar3, hits give low values 1.03 | S. cerevisiae deletion strains, locus YPR163C, strain tif3, hits give low values 1.03 | S. cerevisiae deletion strains, locus YPR167C, strain met16, hits give low values 1.02 | S. cerevisiae deletion strains, strain wtn01, hits give low values 1.02 | S. cerevisiae strains, strain wild type, hits give low values 1.02

Reference: PubChem BioAssay AID1159580 (chemical genetic matrix, 2015)
